LDHA inh: inhibitors of human lactate dehydrogenase A | P00338 | purified LDHA, NADH/diaphorase-resazurin fluorescence; stronger effect = lower value | activity change, % (values are at about 110 or 230 µM) | hit rate 0.15% among 480,000 | AID 1347041; in the data active means activity change below about -30%; inconclusive means mostly about -25% to -30%;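 further: plate controls were DMSO wells for no effect and wells without enzyme for full effect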
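Human LDH5 at 2 nM final in Tris HCl pH 7.4 with 0.06 mM NADH and 0.2 mM pyruvate, reacted 5 minutes at room temperature. Remaining NADH coupled via diaphorase/resazurin; resorufin fluorescence read at 0 and 20 minutes, normalized to enzyme-free and DMSO wells.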
Nrf2 inh: Nrf2 pathway inhibition; Potency, µM (doses to about 46 µM), without a hit: top-dose activity change, negative = inhibition, usual class: inhibitors; AID 504444; hit rate 2.1% among 360,000; A549 ARE-Fluc reporter, luciferase luminescence, 18-24 h; further: potency means the concentration at half of the fitted maximal effect; on the % scale 0 is the no-effect control and ±100 the full control effect; nearly all actives have a fitted effect of over 60% in size
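Reporter: ARE-Fluc in A549. Exposure: 18-24 h, 37 °C, 5% CO2, 5% FBS OPTI-MEM. Readouts: fluorescent cytotoxicity (CellTiter-Fluor), then luminescent Nrf2 signal after BugLite.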
ALOX12 inh: ALOX12 (human) lipoxygenase inhibition; P18054; purified 12hLO, xylenol orange hydroperoxide absorbance; Potency, µM (doses to about 108 µM), without a hit: at the top dose activity change, negative = inhibition, most hits filed as inhibitors; hit rate 1.1% among 580,000; AID 1671190; further: potency means the concentration at half of the fitted maximal effect; on the % scale 0 is the no-effect control and ±100 the full control effect
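Purified human 12hLO at 150 nM in 25 mM Hepes, 0.01% Triton X-100, pH 7.0, preincubated 15 min at room temperature with compound. Reaction started with 40 uM arachidonic acid, 30 min at room temperature. Hydroperoxide measured by Fe-xylenol orange, 573/405 nm absorbance ratio.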
A549 tox: A549 cytotoxicity, counter-screen for Nrf2 inhibitors | hit rate 0.16% among 390,000 | Potency, µM (series often up to 46 µM), for the others: at the highest dose activity change, negative = cytotoxicity, usual class: inhibitors | A549 ARE-Fluc cells, CellTiter-Fluor viability, 18-24 h; further: potency means the concentration at half of the fitted maximal effect; on the % scale 0 is the no-effect control and ±100 the full control effect
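A549 ARE_Fluc cells in 5% FBS OPTI-MEM were exposed to compounds in concentration-response for 18-24 h at 37 deg C. Viability was read by CellTiter-Fluor fluorescence (Ex 405/Em 525) after 30 min, before the luciferase read.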
ERG Ets-DNA blk: blocks human ERG Ets domain binding to DNA. hit rate 0.028% among 370,000. Potency, µM (doses to about 76.9 µM), without a hit: top-dose FP activity, negative = inhibition, most hits filed as inhibitors. fluorescence polarization, His-ERG Ets domain / labelled DNA. P11308; active means well fitted inhibition curve with a large enough effect in the polarisation, with a control signal flat; inconclusive means small, poorly fitted or top-dose-only effect, or effect the other way, or a change in a side signal; inactive means no such curve, though single readings can be large or run the other way; the % refers to the polarisation;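 further: polarization taken with two DNA probes labelled with fluorescein and Texas red; potency means the concentration at half of the fitted maximal effect; % of control where 0% means no effect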
Target sequence (P11308 whole entry, looked up, the tested form may be a part): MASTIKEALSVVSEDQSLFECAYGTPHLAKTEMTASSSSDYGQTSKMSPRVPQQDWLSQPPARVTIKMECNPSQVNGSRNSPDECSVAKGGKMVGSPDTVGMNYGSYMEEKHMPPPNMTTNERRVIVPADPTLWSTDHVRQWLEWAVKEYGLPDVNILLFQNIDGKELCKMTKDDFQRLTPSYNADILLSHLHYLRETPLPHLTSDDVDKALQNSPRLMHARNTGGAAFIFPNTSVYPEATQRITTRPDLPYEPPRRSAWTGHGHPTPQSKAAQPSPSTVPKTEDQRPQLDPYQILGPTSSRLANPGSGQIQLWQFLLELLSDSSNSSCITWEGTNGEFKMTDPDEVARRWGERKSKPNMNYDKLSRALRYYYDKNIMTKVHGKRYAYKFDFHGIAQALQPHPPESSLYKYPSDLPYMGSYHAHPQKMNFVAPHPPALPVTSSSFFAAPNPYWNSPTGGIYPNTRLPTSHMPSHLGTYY
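His-tagged ERG Ets domain (1 uM in the protein solution; 300mM KCl, 50mM Tris-HCl, 1mM EDTA, 1mM DTT, pH 7.5) received compound, then a probe mix of 5 nM fluorescein-DNA and 100nM Texas-615-DNA. Fluorescence polarization was read for both dyes.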
Nrf2 activator: activates Nrf2 signaling; Potency, µM (titrated, usually from 46.1 µM), without a hit: at the highest dose activation, most hits filed as activators; AID 624171; AREc32 ARE-luciferase reporter (MCF7-derived line), luminescence, 24 h; hit rate 0.31% among 410,000; further: potency means the concentration at half of the fitted maximal effect; % of control where 0% means no effect; nearly all actives have a fitted effect of over 65% in size
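AREc32 cells carrying an ARE-driven firefly luciferase reporter were seeded at 1000 cells/well in OPTI-MEM with 5% FBS, then exposed to compound for 24 hr at 37 deg C. Luminescence was read with Steady-Glo after 30 min at RT.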
* = called active by the depositor; i = inactive; ? = inconclusive; nt = not tested or not shown; [ ] = remark or other dose. An excerpt weighted towards active compounds, which were near 2.7% of everything screened. Unless noted, the call rests on the fitted dose curve; in most records, active means well fitted curve in the direction sought with a large enough effect; inconclusive means small, poorly fitted or top-dose-only effect, or another doubt; inactive means no such curve, though single readings can be large; an effect the other way counts as inactive or inconclusive.

SMILES	LDHA inh	Nrf2 inh	ALOX12 inh	A549 tox	ERG Ets-DNA blk	Nrf2 activator
FC(F)(F)c1ccccc1-c1cc(NCCN2CCOCC2)ncn1	nt	nt	-20%	nt	nt	nt
CC1(C)CC(=O)C2=C(C1)NC1=C(C(=O)c3ccccc31)C2c1ccc(C(F)(F)F)cc1 (stereo not drawn)	0	nt	?	nt	nt	nt
COc1ccccc1-c1nc(C(=O)NCCc2ccc(Cl)cc2)n2ccncc12	nt	nt	-2%[6.33 µM]	nt	nt	nt
Nc1ccc(-c2cnc(N)c(C(=O)c3cccnc3)n2)cn1	0	15µM*	nt	?	3%	-4%
O=C(Nc1ccc(N2CCOCC2)c(S(=O)(=O)Nc2ccc(Cl)cc2)c1)c1ccc(=O)[nH]n1	3	?	?	-26%	4%	0%
CC(=O)Nc1ccc2c(c1)C(=Nc1ccccc1)c1ccccc1-2	-5	27%	7%	4%	12%	11µM*
O=C(CCc1cccnc1)NCCOc1cccc(F)c1	-1	nt	17%	nt	nt	nt
Cc1c(C)n2c3c(=O)[nH]c(=O)n(C)c3nc2n1CCNc1ccccc1Cl	5	nt	4%	nt	nt	nt
Cc1ccc(NC(=O)c2cc(NC(=O)c3ccco3)ccc2N2CCOCC2)cc1	-15	?	0%	-10%	6%	-1%
NC1(C(=O)O)CCC(c2ccccc2)CC1 (stereo not drawn)	-1	nt	?	nt	nt	nt
CC(C)CCOc1ccc(C(=O)CCN(C)C)cc1	5	nt	?	nt	nt	nt
COCc1cn(C[C@H]2C[C@@H](NCc3cccc4c3OCO4)[C@H](O)[C@@H]2O)nn1	nt	nt	3%	nt	nt	nt
CC(C)NC(=O)C[C@@H]1O[C@H](CNC(=O)C2CC2)[C@@H](O)[C@H]1O	nt	nt	56µM*	nt	nt	nt
CC(C)Cc1nnc(NC(=O)CCC(=O)N2CCN(c3ccc(Cl)cc3)CC2)s1	0	18µM*	-17%	-8%	5%	-1%
COc1cc(CN2CCN(Cc3ccc([N+](=O)[O-])cc3)CC2)c([N+](=O)[O-])cc1OC	4	21µM*	-28%	-4%	8%	3%
CN(C)c1ccc(S(=O)(=O)N2CCC(Cc3ccccc3)CC2)cn1	-4	21µM*	-2%	-4%	5%	0%
O=C(Nc1ccccc1Cl)N1CCCN(c2nc(-c3ccccc3)ns2)CC1	2	?	79%	-16%	-1%	4%
COc1ccc(-c2noc([C@@H]3C[C@@H](O)CN3Cc3ccc(CO)o3)n2)cc1	nt	nt	45µM*	nt	nt	nt
O=C1NC(=S)S/C1=C\c1cc(Cl)cc(Cl)c1O	-7	-7%	45µM*	?	123%	2%
Cc1cc(OCC(=O)Nc2cccc(S(=O)(=O)N3CCCC3)c2)ccc1Cl	-3	16µM*	?	-16%	1%	3%
Cc1ccc(C)c(SCC(=O)NCc2ccco2)c1	-10	-1%	-2%	-5%	-1%	0%
NC(=O)C1CCN(Cc2cc(=O)oc3cc(-c4ccccc4)c(O)cc23)CC1	-4	nt	?	nt	nt	nt
Cc1nn2c(c1-c1cccnc1N1CCOCC1)N(CC1CC1)CCC2	nt	nt	10µM*	nt	nt	nt
CCOc1ccccc1NC(=O)C1COc2ccccc2O1 (stereo not drawn)	-3	15%	-14%	13%	-1%	6.3µM*
Cc1ccc(S(=O)(=O)CNC(=S)c2ccc3ccccc3c2)cc1	-2	3%	?	15%	-1%	5%
SMILES	LDHA inh	Nrf2 inh	ALOX12 inh	A549 tox	ERG Ets-DNA blk	Nrf2 activator
O=S(=O)(NCCc1ncc2ccccn12)c1ccccc1	7	nt	-2%	nt	nt	nt
Oc1ccccc1-c1nc(/C=C/c2ccccc2)nn1-c1ccccc1	0	-12%	-6%	0%	0%	8%
CCn1c(=O)c([N+](=O)[O-])c(NCc2ccco2)c2ccccc21	-18	-17%	i	?	-5%	8.9µM*
O=C(NCC(c1cccs1)N1CCOCC1)c1cc(=O)c2cc(Br)ccc2o1 (stereo not drawn)	-31*	nt	1%	nt	nt	nt
O=C(NC1CCCc2ccccc21)c1ccc2c(Cl)c3c(nc2c1)CCCC3 (stereo not drawn)	1	nt	-17%	nt	nt	nt
CC(C)OC(=O)NCCOC(=O)Nc1cccc(Cl)c1	4	-7%	-4%	0%	0%	0%
NC(=O)c1ccccc1NCC(=O)Nc1ccc(OC(F)(F)F)cc1	7	nt	-27%	nt	nt	nt
Cc1ccc(NC(=O)c2ccc3c(c2)N(C)C2CCCCCN2C3=O)cc1C (stereo not drawn)	nt	nt	-1%	nt	nt	nt
Cc1ccsc1C(=O)N1CCC2(CC1)NC(=O)N(c1cccc(F)c1)N2	nt	nt	2.8µM*	nt	nt	nt
O=C(/C=C/c1cccc(Cl)c1Cl)OCC(=O)N1CCOCC1	0	-2%	-19%	2%	-4%	18µM*
Cc1ccccc1-c1csc2ncnc(Sc3nnnn3C)c12	-5	-10%	nt	1%	nt	nt
Cn1cc(C(=O)N2CCN(S(=O)(=O)c3cccc(F)c3)CC2)c2ccccc21	-8	nt	-21%	nt	nt	nt
COc1cc(CNc2ccccc2SC)cc(OC)c1OC	18	?	45µM*	-16%	1%	6%
C(=N\Nc1nc2ccccc2[nH]1)/c1ccc2ncccc2c1	-4	21µM*	0%	-7%	?	7%
O=S(=O)(Nc1ccccc1-c1n[nH]c(C2CC2)n1)c1cc(Cl)ccc1Cl	15	nt	9%	nt	nt	nt
O=C1c2ccccc2C(=O)c2c1cccc2N1CCCC1	32	7%	-19%	?	9%	8%
Cc1ccc(NC(=O)Cn2c(O)c(N=NS(=O)(=O)c3ccc(C)cc3)c3ccccc32)cc1	-4	-14%	14µM*	15%	nt	6%
Cc1[nH]c2ccccc2c1/C=C/c1cc[n+](C)cc1	-13	2.1µM*	-98%	8.2µM*	6%	-1%
Cc1ccc2c(=O)cc(C(=O)NCC(c3ccco3)N3CCOCC3)oc2c1C (stereo not drawn)	?	nt	-19%	nt	nt	nt
N#Cc1c(-c2ccccc2)nc(SCc2cccc(Cl)c2)[nH]c1=O	-7	2%	40µM*	1%	1%	0%
CCC(CC)NC(=O)COC(=O)c1ccc2ccccc2n1	2	nt	6.3µM*	nt	nt	nt
CCCCCCCCC[n+]1cccc2c3ccccc3ccc21	-1	9.2µM*	nt	?	4%	6%

Bioassay records (PubChem BioAssay)
